Common to all, as to conditions: mRNA level, 48 h; actives raise or lower the signal
Read-out in experiment [1]: Pro-epidermal growth factor (Homo sapiens) (UniProt P01133)
The experiment in a line: LTEA_HepaRG_EGF: Life Technologies and Expression Analysis (LTEA) Assay for Epidermal growth factor (EGF) using HepaRG (AID 2283489). A digest of the protocol: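 HepaRG cells (~100,000/well, 48 h pre-culture) exposed in duplicate for 48 h in serum-free induction medium to 8 half-log concentrations up to 100 uM in 0.5% DMSO. EGF mRNA by qRT-PCR, normalized to ACTB/GAPDH/POLR2A; bidirectional fit versus DMSO.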

Read-out in experiment [2]: Early growth response protein 1 (EGR1) transcription factor, EGR1 (gene 1958)
The experiment in a line: LTEA_HepaRG_EGR1: Life Technologies and Expression Analysis (LTEA) Assay for Early growth response protein 1 (EGR1) transcription factor using HepaRG (AID 2283490). The procedure, abridged: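 HepaRG, 48 h exposure, 8-pt half-log series from 100 uM, 0.5% DMSO vehicle; EGR1 transcript by TaqMan qRT-PCR (Fluidigm array), housekeeping-normalized; bidirectional fit relative to DMSO baseline.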

Read-out in experiment [3]: Ezrin (EZR), EZR (gene 7430)
The experiment in a line: LTEA_HepaRG_EZR: Life Technologies and Expression Analysis (LTEA) Assay for Ezrin (EZR) using HepaRG (AID 2283491). A digest of the protocol: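 EZR transcript levels came from Fluidigm qRT-PCR and were normalized to three housekeeping genes after 48 h chemical exposure of HepaRG cells. Dosing used an 8-point half-log series with a 100 uM top concentration in 0.5% DMSO, tested in duplicate; both directions were fitted versus vehicle.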

Read-out in experiment [4]: Cytochrome P450 3A7 (Homo sapiens) (UniProt P24462)
The experiment in a line: LTEA_HepaRG_CYP3A7: Life Technologies and Expression Analysis (LTEA) Assay for CYP3A7 using HepaRG (AID 2283492). A digest of the protocol: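 Differentiated HepaRG cells in serum-free induction medium exposed 48 h in duplicate to 8-point half-log series from 100 uM top in 0.5% DMSO. CYP3A7 mRNA by qRT-PCR, normalized to ACTB/GAPDH/POLR2A, bidirectional fit versus DMSO.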

Read-out in experiment [5]: CYP3A5 (gene 1577)
Nature of the experiment: LTEA_HepaRG_CYP3A5: Life Technologies and Expression Analysis (LTEA) Assay for CYP3A5 using HepaRG (AID 2283493). The procedure, abridged: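 Human HepaRG hepatic cells receive 48 h chemical treatment at eight concentrations (half-log steps from 100 uM) in 0.5% DMSO. Expression of CYP3A5 is quantified by Fluidigm qRT-PCR and normalized to three reference genes.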

Read-out in experiment [6]: Fatty Acid-Binding Protein 1 (FABP1), FABP1 (gene 2168)
The experiment in a line: LTEA_HepaRG_FABP1: Life Technologies and Expression Analysis (LTEA) Assay for Fatty Acid-Binding Protein 1 (FABP1) using HepaRG (AID 2283494). The procedure, abridged: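 qRT-PCR readout of FABP1 transcript (normalized to three housekeeping genes) after 48 h chemical exposure of HepaRG cells; eight concentrations, half-log steps, max 100 uM, 0.5% DMSO vehicle; gain or loss fitted relative to DMSO baseline.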

Read-out in experiment [7]: Cytochrome P450 4A22 (Homo sapiens) (UniProt Q5TCH4)
The experiment in a line: LTEA_HepaRG_CYP4A22: Life Technologies and Expression Analysis (LTEA) Assay for Cytochrome P450 4A22 (CYP4A22) using HepaRG (AID 2283495). A digest of the protocol:
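Differentiated HepaRG cells in serum-free induction medium exposed 48 h in duplicate to eight half-log concentrations up to 100 uM in 0.5% DMSO. CYP4A22 mRNA quantified by TaqMan qRT-PCR, normalized to ACTB, GAPDH and POLR2A; bidirectional fit versus DMSO.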

Read-out in experiment [8]: Cytochrome P450 7A1 (Homo sapiens) (UniProt P22680)
Nature of the experiment: LTEA_HepaRG_CYP7A1: Life Technologies and Expression Analysis (LTEA) Assay for Cytochrome P450 7A1 (CYP7A1) using HepaRG (AID 2283496). A digest of the protocol:
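HepaRG, 48 h exposure, 8-pt half-log series from 100 uM, 0.5% DMSO vehicle, duplicates. Readout: TaqMan qRT-PCR mRNA vs three housekeeping genes; bidirectional curve fit against DMSO baseline.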

Read-out in experiment [9]: Glutathione S-Transferase (GSTA2), GSTA2 (gene 2939)
Nature of the experiment: LTEA_HepaRG_GSTA2: Life Technologies and Expression Analysis (LTEA) Assay for Glutathione S-Transferase (GSTA2) using HepaRG (AID 2283497). The procedure, abridged:
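qRT-PCR readout of GSTA2 transcript, normalized to three housekeeping genes, fitted bidirectionally against 0.5% DMSO baseline. Differentiated HepaRG cells received compound for 48 h at 8 concentrations (top 100 uM, half-log steps).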

Read-out in experiment [10]: Glutamate-cysteine ligase catalytic (GCLC), GCLC (gene 2729)
The experiment in a line: LTEA_HepaRG_GCLC: Life Technologies and Expression Analysis (LTEA) Assay for Glutamate-cysteine ligase catalytic (GCLC) using HepaRG (AID 2283498). The procedure, abridged: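 HepaRG, 48 h exposure, 8-pt half-log series from 100 uM, 0.5% DMSO vehicle; TaqMan qRT-PCR for GCLC mRNA, housekeeping-normalized; bidirectional curve fit vs DMSO baseline.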

Read-out in experiment [11]: growth arrest and DNA damage 45 (GADD45G), GADD45G (gene 10912)
Nature of the experiment: LTEA_HepaRG_GADD45G: Life Technologies and Expression Analysis (LTEA) Assay for growth arrest and DNA damage 45 (GADD45G) using HepaRG (AID 2283499). The procedure, abridged:
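Differentiated human HepaRG cells, 48 h post-plating, exposed 48 h in serum-free induction medium to 8 half-log concentrations (top 100 uM, 0.5% DMSO) in duplicate. GADD45G mRNA measured by Fluidigm TaqMan qRT-PCR, normalized to ACTB, GAPDH, POLR2A; bidirectional fit versus DMSO.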

Read-out in experiment [12]: Glutamate-cysteine ligase regulatory (GCLM), GCLM (gene 2730)
The experiment in a line: LTEA_HepaRG_GCLM: Life Technologies and Expression Analysis (LTEA) Assay for Glutamate-cysteine ligase regulatory (GCLM) using HepaRG (AID 2283500). A digest of the protocol:
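Endpoint is GCLM transcript level by qRT-PCR, normalized to three housekeeping genes, after 48 h chemical exposure of human HepaRG cells (0.5% DMSO vehicle, top 100 uM, half-log dilutions). Fitting was bidirectional relative to DMSO.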

Read-out in experiment [13]: Glutathione S-transferase M3 (GSTM3), GSTM3 (gene 2947)
Nature of the experiment: LTEA_HepaRG_GSTM3: Life Technologies and Expression Analysis (LTEA) Assay for Glutathione S-transferase M3 (GSTM3) using HepaRG (AID 2283501). A digest of the protocol:
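Differentiated human HepaRG cells were exposed in duplicate for 48 h in serum-free induction medium, 8 points from 100 uM top in half-log steps, 0.5% DMSO. GSTM3 mRNA was measured by TaqMan qRT-PCR, normalized to ACTB, GAPDH and POLR2A; bidirectional fit versus DMSO.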

Read-out in experiment [14]: Hypoxia-inducible factor 1-alpha (Homo sapiens) (UniProt Q16665)
Nature of the experiment: LTEA_HepaRG_HIF1A: Life Technologies and Expression Analysis (LTEA) Assay for Hypoxia-inducible factor 1 (HIF1A) Trancription factor using HepaRG (AID 2283503). A digest of the protocol:
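HIF1A transcript level read by qRT-PCR (ACTB, GAPDH, POLR2A normalization) after 48 h chemical exposure of HepaRG cultures. Eight half-log concentrations, top 100 uM, 0.5% DMSO vehicle, duplicates; bidirectional curve fit against DMSO baseline.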

Read-out in experiment [15]: 3-Hydroxy-3-Methylglutaryl-CoA Synthase 2 (HMGCS2), HMGCS2 (gene 3158)
Nature of the experiment: LTEA_HepaRG_HMGCS2: Life Technologies and Expression Analysis (LTEA) Assay for 3-Hydroxy-3-Methylglutaryl-CoA Synthase 2 (HMGCS2) using HepaRG (AID 2283504). The procedure, abridged: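 Human HepaRG cells in serum-free induction medium were exposed in duplicate for 48 h to 8-point half-log series from 100 uM top in 0.5% DMSO. HMGCS2 mRNA measured by TaqMan qRT-PCR, normalised to ACTB, GAPDH, POLR2A; bidirectional fit versus DMSO.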

Read-out in experiment [16]: HGF (gene 3082)
The experiment in a line: LTEA_HepaRG_HGF: Life Technologies and Expression Analysis (LTEA) Assay for Hepatocyte Growth Facto (HGF) using HepaRG (AID 2283505). A digest of the protocol: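 Differentiated HepaRG cells in serum-free induction medium exposed 48 h in duplicate, 8 half-log concentrations from 100 uM in 0.5% DMSO. HGF mRNA by qRT-PCR, normalised to ACTB, GAPDH, POLR2A; bidirectional fitting.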

Read-out in experiment [17]: Insulin Like Growth Factor 1 (IGF1), IGF1 (gene 3479)
Nature of the experiment: LTEA_HepaRG_IGF1: Life Technologies and Expression Analysis (LTEA) Assay for Insulin Like Growth Factor 1 (IGF1) using HepaRG (AID 2283506). The procedure, abridged: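 Cells are thawed, plated and cultured 48 h, then exposed in duplicate to chemical (highest 100 uM, half-log steps, 0.5% DMSO) for another 48 h. Total RNA is analysed by Fluidigm qRT-PCR for IGF1 expression relative to vehicle.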

Read-out in experiment [18]: Insulin-like growth factor-binding protein 1 (IGFBP1), IGFBP1 (gene 3484)
The experiment in a line: LTEA_HepaRG_IGFBP1: Life Technologies and Expression Analysis (LTEA) Assay for Insulin-like growth factor-binding protein 1 (IGFBP1) using HepaRG (AID 2283508). A digest of the protocol:
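HepaRG cells, plated 48 h then switched to serum-free induction medium, exposed in duplicate for 48 h to 8-point half-log series from 100 uM in 0.5% DMSO. mRNA measured by qRT-PCR, normalized to ACTB/GAPDH/POLR2A; bidirectional fit versus DMSO.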

Read-out in experiment [19]: Heat shock 70 kDa protein 1 (HSPA1A), gene 3303
Nature of the experiment: LTEA_HepaRG_HSPA1A: Life Technologies and Expression Analysis (LTEA) Assay for Heat shock 70 kDa protein 1 (HSPA1A) using HepaRG (AID 2283502). The procedure, abridged:
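Cells were plated and cultured for 48 h, then switched to serum-free induction medium. Chemicals were added at eight half-log concentrations up to 100 uM for 48 h. RNA was then isolated and HSPA1A measured by qRT-PCR with bidirectional curve fitting against DMSO.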

Read-out in experiment [20]: Intercellular Adhesion Molecule 1 (ICAM1), ICAM1 (gene 3383)
The experiment in a line: LTEA_HepaRG_ICAM1: Life Technologies and Expression Analysis (LTEA) Assay for Intercellular Adhesion Molecule 1 (ICAM1) using HepaRG (AID 2283507). The procedure, abridged: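 Differentiated human HepaRG cells in serum-free induction medium exposed 48 h in duplicate to 8 half-log concentrations (top 100 uM, 0.5% DMSO). ICAM1 mRNA quantified by TaqMan qRT-PCR, normalized to ACTB, GAPDH and POLR2A; bidirectional fitting versus DMSO.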

Here are results for three compounds from PubChem BioAssay (EPA / NIEHS).

One may read the AC50 as the concentration at which the activity in the assay is half-maximal.

Calls of active or inactive are those of the source. Rule for the calls: active = hit-call score of the fitted dose curve at least 0.9, where 1 is the maximum; inactive = score below 0.9.

Sequence of Hypoxia-inducible factor 1-alpha (Homo sapiens) (Q16665 whole entry, looked up): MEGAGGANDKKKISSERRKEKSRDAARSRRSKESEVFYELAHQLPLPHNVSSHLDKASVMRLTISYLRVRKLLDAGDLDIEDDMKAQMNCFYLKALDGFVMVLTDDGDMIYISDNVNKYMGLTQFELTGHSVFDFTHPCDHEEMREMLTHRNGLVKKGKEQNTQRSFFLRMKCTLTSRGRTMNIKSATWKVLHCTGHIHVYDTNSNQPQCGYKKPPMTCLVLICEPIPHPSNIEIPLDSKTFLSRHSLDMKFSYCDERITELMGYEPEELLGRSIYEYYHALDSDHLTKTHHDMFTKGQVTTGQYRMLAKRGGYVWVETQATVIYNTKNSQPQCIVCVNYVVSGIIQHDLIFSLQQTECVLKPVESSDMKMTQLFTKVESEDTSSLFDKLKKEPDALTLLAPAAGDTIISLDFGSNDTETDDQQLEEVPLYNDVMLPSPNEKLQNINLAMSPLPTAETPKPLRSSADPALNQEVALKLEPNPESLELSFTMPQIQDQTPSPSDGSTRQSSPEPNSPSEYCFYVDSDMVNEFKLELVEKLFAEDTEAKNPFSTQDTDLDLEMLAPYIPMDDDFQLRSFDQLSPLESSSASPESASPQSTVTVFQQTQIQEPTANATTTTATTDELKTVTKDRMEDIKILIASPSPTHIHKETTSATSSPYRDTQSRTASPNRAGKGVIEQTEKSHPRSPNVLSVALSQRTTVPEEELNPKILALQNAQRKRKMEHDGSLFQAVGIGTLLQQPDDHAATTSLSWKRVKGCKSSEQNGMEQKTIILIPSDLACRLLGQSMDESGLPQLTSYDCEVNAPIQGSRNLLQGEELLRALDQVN
Sequence of Cytochrome P450 3A7 (Homo sapiens) (P24462 whole entry, looked up): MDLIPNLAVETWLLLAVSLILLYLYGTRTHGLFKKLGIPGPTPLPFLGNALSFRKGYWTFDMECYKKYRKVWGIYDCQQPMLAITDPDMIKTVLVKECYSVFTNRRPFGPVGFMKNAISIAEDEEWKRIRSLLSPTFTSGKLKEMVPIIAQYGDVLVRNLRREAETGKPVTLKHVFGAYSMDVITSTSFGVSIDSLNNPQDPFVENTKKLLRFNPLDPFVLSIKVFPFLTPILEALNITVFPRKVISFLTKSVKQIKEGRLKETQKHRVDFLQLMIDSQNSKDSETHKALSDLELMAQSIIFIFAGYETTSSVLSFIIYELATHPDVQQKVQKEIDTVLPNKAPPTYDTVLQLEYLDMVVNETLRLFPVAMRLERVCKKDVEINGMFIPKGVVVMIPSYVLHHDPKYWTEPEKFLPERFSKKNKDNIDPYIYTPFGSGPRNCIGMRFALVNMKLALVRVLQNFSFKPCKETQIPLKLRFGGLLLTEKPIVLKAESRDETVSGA

For `Cc1oc(-c2ccccc2)nc1CCOc1cccc2c1ccn2CCC(=O)O`, the outcome in experiment [1], in experiment [5], in experiment [14] and in experiment [16] was inactive. Moreover, the AC50 in experiment [2] was 4.76 µM (active); in [3], 9.92 µM (active); in experiment [4], 11.4 µM (active); in experiment [6], 87.6 µM (active); in [7], 85.2 µM (active); in experiment [8], 82.3 µM (active). Further, the concentration at half-maximal activity (AC50) in experiment [9] is 81.5 µM (active); in experiment [10], 50 µM (active); in experiment [11], 90.2 µM (active); in experiment [12], 75.8 µM (active); in [13] it was 9.92 µM (active); in [15] it was 83.2 µM (active). Further, the half-maximal activity concentration (AC50) in [17] was 69.9 µM (active); in experiment [18], 93.1 µM (active).

Regarding `CCc1c(C(=O)NN2CCCCC2)nn(-c2ccc(Cl)cc2Cl)c1-c1ccc(Br)cc1`, the result in experiment [1], in experiment [3] and in experiment [13] was inactive. Also, the concentration at half-maximal activity (AC50) in experiment [4] was 23.1 µM (active); in experiment [5], 50 µM (active); in experiment [6], 36.2 µM (active); in [7], 15.8 µM (active); in [8], 37.6 µM (active); in experiment [9] it was 31.7 µM (active). The half-maximal activity concentration (AC50) in [10] is 50 µM (active); in experiment [11] it was 41.6 µM (active); in experiment [12], 50 µM (active); in experiment [19] it was 86.3 µM (active); in experiment [14] it was 86.6 µM (active); in [15] it was 23.7 µM (active). Moreover, the values for the half-maximal activity concentration (AC50) in experiment [16], in [17] and in [18] were 90.4 µM (active), 50 µM (active) and 31.6 µM (active), respectively.

For the compound `Nc1ccc2c(c1)C(=O)c1ccccc1C2=O`, the AC50 in [1] was 6.13 µM (active); in [2], 10.4 µM (active); in experiment [5] it was 1.6 µM (active); in experiment [6], 13.6 µM (active); in experiment [7], 31 µM (active); in [8], 8.9 µM (active). The half-maximal activity concentration (AC50) in experiment [9] was 10.2 µM (active); in experiment [11] it was 3.17 µM (active); in [12], 10.1 µM (active); in experiment [15], 16.5 µM (active); in experiment [18], 13.2 µM (active). Also, the outcome in [3], in [4], in experiment [10], in experiment [13], in experiment [19] and in experiment [14] was inactive. The compound was classed as inactive in experiment [17] and in experiment [20].
